Data: PubChem BioAssay AID463173 (ICCB-Longwood Screening Facility, Harvard Medical School, 2010)
Out of some 52,000 compounds screened, about 1,700 (3.3%) were called active. The sample holds actives, similar compounds and a random draw of the others, so the mix is not that of the screen. Values without a mark were called inactive. Cut-off read from the data, not from the text of the source: active = survival mostly below about 52% (no sharp cut-off); inactive = mostly above about 56%.

Each compound was assayed on Wild type (assay: S. aureus survival, RN4220 and DeltatarO strains – OD600, teichoic acid synthesis inhibitors, primary screen (AID 463173)). Settings: S. aureus RN4220 wild type/DeltatarO growth, OD600, 18 h, hits give low values, screened at 18.75 µg/mL (by protocol).

Q: How did the survival turn out when `O=C(CC1COc2ccccc2O1)NCc1ccccc1` (stereo not given) was run?
A: 105%

Q: For `COc1cc2[nH]c(=O)n(CCCC(=O)NCc3ccc(Cl)cc3)c(=O)c2cc1OC`, which survival is on record?
A: 90%

Q: How did the survival turn out when `CC(C)Nc1nc(NC(C)C)nc(N(C)C)n1` was run?
A: 115%

Q: With `Cc1c(Cl)cccc1NC(=O)CCS(=O)(=O)c1ccc2c(c1)CC(C)N2C(=O)C1CC1` (stereo not given) as the compound, how does the survival read?
A: 85%

Q: `CCOc1ccccc1CNC(=O)c1ccc(Cn2c(SCc3ccccc3)nc3cccnc32)cc1` was tested. Which survival did it give?
A: 69%

Q: Which survival does the source give for `Cc1cccn2c(=O)cc(CSc3nnc(NC(=O)COc4ccccc4)s3)nc12` here?
A: 71%

Q: How did the survival turn out when `Cc1ccc(C)c2sc(N3CCN(C(=O)c4ccco4)CC3)nc12` was run?
A: 159%

Q: Which survival does the source give for `Cc1ccc(C)c(NC(=O)Cn2ncc3c([nH]c4ccccc43)c2=O)c1` here?
A: 45%

Q: Which survival does the source give for `Cc1ccc2cccc(NC(=O)c3cccc4ccccc34)c2n1` here?
A: -10% (active)

Q: `COc1ccc(C2C=C(c3ccccc3)Nc3nc(NS(=O)(=O)c4ccccc4)nn32)cc1` (stereo not given) was tested. Which survival did it give?
A: 29%

Q: Which survival does the source give for `COc1ccc(-c2cc(C(F)(F)F)n3nc(C(=O)NCC45CC6CC(CC(C6)C4)C5)cc3n2)cc1` here?
A: 62%

Q: Which survival does the source give for `O=C(O)CCc1ccc(-c2cccs2)n1CC(=O)Nc1ccccc1C(F)(F)F` here?
A: 105%

Q: `Cc1ccccc1CN1CCN(CC(=O)NCc2ccccc2Cl)C1=O` was tested. Which survival did it give?
A: 77%

Q: How did the survival turn out when `CCC(C(=O)NCc1cc(OC)ccc1OC)n1nc(C)c2sc3ccccc3c2c1=O` (stereo not given) was run?
A: 87%

Q: Which survival does the source give for `CCOC(=O)c1cnc2c(C)c(Cl)ccc2c1Nc1ccc(N2CCOCC2)cc1` here?
A: 60%

Q: How did the survival turn out when `O=C(c1cccn1-c1nnc(N2CCCCC2)s1)N1CCN(c2ccccc2)CC1` was run?
A: -3% (active)

Q: How did the survival turn out when `COc1ccccc1CNc1nc2ccccc2c2nc(-c3cccc(C)c3)nn12` was run?
A: 9% (active)

Q: Which survival does the source give for `CCc1ccc(NC(=O)Cn2nnc(C(=O)NCc3ccc(C)cc3)c2N)cc1` here?
A: 69%

Q: Which survival does the source give for `O=C1CCSC2(C(=O)N(Cc3ccc(F)cc3)c3ccccc32)N1c1cccc(F)c1` (stereo not given) here?
A: 74%

Q: How did the survival turn out when `Cc1ccc(CNC(=O)CCc2c(C)nn(-c3ccc(N4CCOCC4)nn3)c2C)cc1` was run?
A: 135%

Q: Which survival does the source give for `CC1=C(C(=O)Nc2ccccc2)C(c2ccc(O)cc2)n2nc(SCc3ccccc3)nc2N1` (stereo not given) here?
A: 115%

Q: `COc1ccc(OC)c(NC(=O)c2nc(SCc3ccc(F)cc3)ncc2Cl)c1` was tested. Which survival did it give?
A: 100%

Q: `Cc1cc(C)c(NC(=O)c2sc3nc(C)cc(C)c3c2N)c(C)c1` was tested. Which survival did it give?
A: 73%

Q: With `COc1ccc(Br)cc1[C@@H]1Nc2ccc(C(=O)O)cc2[C@@H]2C=CC[C@@H]21` as the compound, how does the survival read?
A: 65%

Q: How did the survival turn out when `COc1ccc(Cl)cc1NC(=O)COC(=O)CC(C)(C)CC1=NS(=O)(=O)c2ccccc2N1` was run?
A: 81%

Q: With `CC1CCCCN1C(=O)CSc1c2c(nc3cc(Cl)ccc13)CCCC2` (stereo not given) as the compound, how does the survival read?
A: -1% (active)

Q: With `CCc1ccc(OCCCn2c(-c3ccc(Cl)cc3)nc3ccccc3c2=O)cc1` as the compound, how does the survival read?
A: 52%

Q: Which survival does the source give for `CCCN1CCN(CCCNC(=O)c2cc3c(s2)-c2ccccc2OC3)CC1` here?
A: 83%

Q: Which survival does the source give for `O=C(CCc1nc2cccnc2n1Cc1cccs1)Nc1cccc(C(F)(F)F)c1` here?
A: 79%

Q: How did the survival turn out when `O=C(c1[nH]c2ccccc2c1Sc1ccc(Cl)cc1)N1CCCCC1` was run?
A: 48%

Q: `Cc1ccc(S(=O)(=O)c2nc(-c3cccs3)oc2N2CCCCC2)cc1` was tested. Which survival did it give?
A: 50%

Q: How did the survival turn out when `O=C(NC1CC(=O)N(c2ccccc2)C1)c1ccc(S(=O)(=O)N2CCCCC2)cc1` (stereo not given) was run?
A: -1% (active)

Q: Which survival does the source give for `CCOc1ccc(NC(=O)C(CC(C)C)N2Cc3ccccc3C2=O)cc1` (stereo not given) here?
A: 134%

Q: For `Cn1nc(C(=O)N2CCN(c3cccc(Cl)c3)CC2)c2c1-c1ccccc1S(=O)(=O)C2`, which survival is on record?
A: 46%

Q: Which survival does the source give for `Cc1cccc(OCC(=O)Nc2cccc(C(=O)OCc3cc(=O)n4c(C)csc4n3)c2)c1` here?
A: -6% (active)

Q: For `Cc1ccc(S(=O)(=O)NCCc2nnc3ccc(SCC(=O)Nc4c(C)cc(C)cc4C)nn23)cc1`, which survival is on record?
A: 86%

Q: How did the survival turn out when `CCc1cccc(NC(=O)CSc2nncn3c2cc2sccc23)c1` was run?
A: 73%

Q: How did the survival turn out when `CCOc1ccc(CCNC(=O)c2ccc3nc(N4CCC(C)CC4)sc3c2)cc1OCC` was run?
A: 73%

Q: For `Cc1ccc(CCNC(=O)CCSCc2ccc(Cl)cc2)cc1`, which survival is on record?
A: 72%

Q: For `Cc1ccc(-c2nnn(CC(=O)N(Cc3ccccc3)C(C(=O)NC3CCCC3)c3ccco3)n2)cc1` (stereo not given), which survival is on record?
A: 99%

Q: For `COc1ccc(CNC(=O)c2sc3nc4n(c(=O)c3c2C)CCCCC4)cc1`, which survival is on record?
A: 86%

Q: How did the survival turn out when `Cc1cccc(C(=O)NCc2nc3ccccc3n2Cc2ccccc2Cl)c1` was run?
A: 107%

Q: Which survival does the source give for `CCn1c(CCNC(=O)C2CCCO2)nnc1SC` (stereo not given) here?
A: 94%

Q: How did the survival turn out when `Cc1ccc2nc(NCc3ccccc3Cl)c3nnnn3c2c1` was run?
A: 94%

Q: For `COc1ccc(NC(=O)Cn2c(=O)n(-c3cccc(C)c3)c(=O)c3c2c2cc(C)ccc2n3C)cc1Cl`, which survival is on record?
A: 86%

Q: For `COc1ccc(NC(=O)C2=C(C)Nc3nc(SCc4ccc(Cl)cc4)nn3C2c2cccc(OC)c2OC)cc1` (stereo not given), which survival is on record?
A: 60%

Q: How did the survival turn out when `COc1ccccc1CNC(=O)CC(c1ccc(C)cc1)N1Cc2ccccc2C1=O` (stereo not given) was run?
A: 60%

Q: Which survival does the source give for `CC(=O)Nc1c(C)nn(-c2ccccc2)c1N1CCC(C(=O)Nc2ccc(C)cc2Cl)CC1` here?
A: 71%

Q: `COCCn1c(SCC(=O)Nc2cc(Cl)ccc2OC)nc2c([nH]c3ccccc32)c1=O` was tested. Which survival did it give?
A: 132%

Q: How did the survival turn out when `CCC(C(=O)Nc1cc(F)ccc1F)n1nc(-c2cc(C)ccc2C)ccc1=O` (stereo not given) was run?
A: 75%

Q: `CSc1ccc(CNC(=O)c2ccccc2NC(=O)c2nsc3ccccc23)cc1` was tested. Which survival did it give?
A: 90%

Q: How did the survival turn out when `O=C(c1cccs1)c1cn(CCOc2ccccc2Cl)c2ccccc12` was run?
A: 80%

Q: For `Cc1ccc(CNC(=O)c2cc(C3CC3)nc3c2c(C)nn3-c2cccc(Cl)c2C)cc1`, which survival is on record?
A: 94%

Q: How did the survival turn out when `CC(=O)Nc1c(C)nn(-c2ccccc2)c1N1CCC(C(=O)NCc2cccc(Cl)c2)CC1` was run?
A: 71%

Q: With `Cc1ccc2c(CC(=O)Nc3cccc(C(F)(F)F)c3)coc2c1` as the compound, how does the survival read?
A: 8% (active)

Q: `Cc1ccc(OCC(=O)Nc2cccc(-c3nc4ccccc4s3)c2)cc1` was tested. Which survival did it give?
A: 55%

Q: For `CC(=O)N1CCc2c(sc3c2c(=O)n(-c2ccccc2)c(=O)n3CC(=O)Nc2cccc(C)c2)C1`, which survival is on record?
A: 91%

Q: For `CC1CCN(c2oc(-c3cccs3)nc2S(=O)(=O)c2ccc(Cl)cc2)CC1`, which survival is on record?
A: -8% (active)

Q: For `Cc1ccc2onc(CC(=O)Nc3cccc(C(F)(F)F)c3)c2c1`, which survival is on record?
A: 92%

Q: Which survival does the source give for `Cc1cc(-c2nc3ccccc3s2)ccc1NC(=O)c1cc(Cl)ccc1Cl` here?
A: 92%

Q: For `Cc1ccc(NC(=O)CN2C(=O)COc3ccc(S(=O)(=O)N4CCCCC4)cc32)cc1N(C)C`, which survival is on record?
A: 106%

Q: `CCn1c(COc2ccccc2)nnc1SCC(=O)CC(=O)Nc1ccccc1OC` was tested. Which survival did it give?
A: 100%

Q: For `Cc1ccc(-n2nc(C)c3c(C(=O)NCc4ccccc4)cc(C4CC4)nc32)cc1`, which survival is on record?
A: 82%

Q: `CCCn1cnc2cc(NCc3ccccc3OCC)ccc21` was tested. Which survival did it give?
A: 61%

Q: For `O=C(Nc1ccccc1)Nc1nnc(SCC(=O)N2CCCCC2)s1`, which survival is on record?
A: 131%

Q: `Cc1ccc(NC(=O)Cn2c(=O)n(Cc3nc(-c4ccccc4)no3)c(=O)c3cc4c(cc32)OCO4)cc1F` was tested. Which survival did it give?
A: 89%

Q: `O=C(NCc1ccccc1Cl)c1cc(=O)[nH]c2ccc(S(=O)(=O)N3CCCCC3)cc12` was tested. Which survival did it give?
A: 83%

Q: Which survival does the source give for `CCOC(=O)c1c(-c2ccc(C)cc2)csc1NC(=O)c1nc(SCC)ncc1Cl` here?
A: 78%

Q: With `CSc1ccc(CCNC(=O)CCc2c(C)nc3cc(-c4ccccc4)nn3c2C)cc1` as the compound, how does the survival read?
A: 86%

Q: How did the survival turn out when `O=C(Nc1nnc(S(=O)(=O)N2CCCCCC2)s1)c1ccccc1` was run?
A: 48%

Q: With `CCc1c(C)nc2nncn2c1Nc1ccc(C)c(F)c1` as the compound, how does the survival read?
A: 83%

Q: For `Cc1cccc(NC(=O)C(=O)c2cc(C)n(-c3ccccc3)c2C)c1C`, which survival is on record?
A: 79%

Q: How did the survival turn out when `O=C(c1cc(-c2cccc(Cl)c2)on1)N1CCN(c2ccccc2)CC1` was run?
A: 4% (active)

Q: With `O=C(c1cccc(F)c1)N1CCC(c2c[nH]c3ccccc23)(c2c[nH]c3ccccc23)CC1` as the compound, how does the survival read?
A: 63%

Q: How did the survival turn out when `CCc1ccc(NS(=O)(=O)c2c(-c3ccccc3)csc2C(=O)OC)cc1` was run?
A: 77%

Q: `Cc1ccc(CNc2ncnc3c2cnn3-c2ccc(C)cc2C)cc1` was tested. Which survival did it give?
A: 73%

Q: Which survival does the source give for `Cc1ccc(CNC(=O)CSc2nc3ccsc3c(=O)n2-c2ccc(Br)cc2)cc1` here?
A: 14% (active)

Q: How did the survival turn out when `CCOC(=O)CC(NC(=O)Cn1nnc(-c2ccc(C(F)(F)F)cc2)n1)c1ccc(C)cc1` (stereo not given) was run?
A: 87%

Q: `Cc1ccc(C(=O)NCC(c2ccco2)S(=O)(=O)c2ccc(Cl)cc2)cc1C` (stereo not given) was tested. Which survival did it give?
A: 14% (active)

Q: For `CCCSCCCNC(=O)C1CCN(c2nc3ccccc3nc2C(F)(F)F)CC1`, which survival is on record?
A: -3% (active)

Q: Which survival does the source give for `COc1ccc(OC)c(Nc2nc3ccccc3nc2-n2nc(C)cc2C)c1` here?
A: 10% (active)

Q: Which survival does the source give for `Cc1ccc(NC(=O)C2CC(=O)n3cnnc3N2)cc1Cl` (stereo not given) here?
A: 105%

Q: For `COc1ccc(CCNc2nccn(-c3ccc(C)c(C)c3)c2=O)cc1OC`, which survival is on record?
A: 83%

Q: Which survival does the source give for `O=C(NCc1ccc(Cl)cc1)C(=O)NCC(c1cccs1)S(=O)(=O)c1ccc(Cl)cc1` (stereo not given) here?
A: 58%

Q: How did the survival turn out when `CC(C)OC(=O)CSc1nnc(-c2ccc(O)cc2)n1-c1ccccc1` was run?
A: 116%

Q: Which survival does the source give for `Cc1c(-c2nsc(NC(=O)c3cccc(Cl)c3)n2)nnn1-c1ccccc1C(F)(F)F` here?
A: -6% (active)

Q: `Cc1cccc(N2CCN(C(=O)c3ccc4nc(N5CCC(C)CC5)sc4c3)CC2)c1C` was tested. Which survival did it give?
A: 1% (active)

Q: `COC(=O)c1sccc1S(=O)(=O)N1CCN(c2cccc(C)c2C)CC1` was tested. Which survival did it give?
A: 67%

Q: With `O=C(CS(=O)(=O)c1cccc2nsnc12)N1CCN(c2ccccc2F)CC1` as the compound, how does the survival read?
A: 94%

Q: For `CCS(=O)(=O)c1ccccc1C(=O)N(Cc1cccnc1)c1nc2cc(C)c(C)cc2s1`, which survival is on record?
A: 118%
